Several values for one entry are separate records, joined by “and”; a condition that tells them apart may be missing. Equal entries are not always repeated. Inconclusive results are not listed. Some compounds were tested as several samples or in several runs, with calls that do not always agree. Activity calls are given as the source filed them. The calls were made as follows, unless noted: active = hit-call score of the fitted dose curve at least 0.9, where 1 is the maximum; inconclusive = response in the unintended direction; inactive = score below 0.9.
Columns and labels:
[1] = ATG_TCF_b_cat_CIS: Attagene CIS-FACTORIAL HepG2 Assay for human T-Cell-Factor with beta-catenin (TCF/b-cat) (AID 2282965; active = hit-call score of the fitted dose curve at least 0.9, where 1 is the maximum; inactive = score below 0.9); settings: HepG2 TCF/beta-catenin cis-reporter transcription, actives raise or lower the signal
How it was run: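 In this cis-format system, transfected HepG2 cells report endogenous transcription factor activity. Readout after 24 h exposure is reporter transcript abundance from RT-PCR and capillary electrophoresis, analysed for gain or loss of signal versus DMSO.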

[2] = ATG_TAL_CIS: Attagene CIS-FACTORIAL HepG2 Assay for human TAL Basal Promoter (AID 2282966; active = hit-call score of the fitted dose curve at least 0.9, where 1 is the maximum; inactive = score below 0.9;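 also: background control endpoint measuring basal TAL promoter reporter mRNA not a specific factor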); settings: HepG2 Attagene cis-factorial TAL promoter reporter; actives raise or lower the signal
How it was run: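 Readout: reporter mRNA, fluorescence by CE. System: HepG2, transient multi-reporter transfection, endogenous TF activity. Exposure: 24 h. Analysis: bidirectional, DMSO-normalized; background control.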

[3] = ATG_TGFb_CIS: Attagene CIS-FACTORIAL HepG2 Assay for human Transforming Growth Factor (TGF) (AID 2282967; active = hit-call score of the fitted dose curve at least 0.9, where 1 is the maximum; inactive = score below 0.9); settings: HepG2 Attagene CIS TGFb reporter, mRNA transcription; actives raise or lower the signal
How it was run: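 Endogenous TGFB1-linked transcription factor activity read as reporter mRNA via RT-PCR and capillary electrophoresis, 24 h after dosing transiently transfected HepG2 cells. Gain or loss of signal fitted relative to DMSO.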

[4] = ATG_VDRE_CIS: Attagene CIS-FACTORIAL HepG2 Assay for human Vitamin D Receptor Element (VDRE) (AID 2282968; active = hit-call score of the fitted dose curve at least 0.9, where 1 is the maximum; inactive = score below 0.9); settings: HepG2 VDRE cis-reporter transcription, actives raise or lower the signal
How it was run: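 HepG2 cells transiently transfected with cis-element reporter units, dosed 24 h; reporter mRNA measured by RT-PCR, 6-FAM labeling, HpaI digestion and capillary electrophoresis. Activity fitted bidirectionally against DMSO baseline.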

[5] = biological target: Nuclear receptor subfamily 1 group I member 3 (Homo sapiens) (UniProt Q14994); assay: ATG_CAR_TRANS: Attagene TRANS-FACTORIAL HepG2 Assay for human Constitutive Androstane Receptor (CAR) (AID 2282969); settings: HepG2 Attagene TRANS-FACTORIAL CAR reporter;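 also: activators raise reporter mRNA above DMSO so AC50 marks induction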
How it was run: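 HepG2 cells transiently transfected with multiplexed GAL4-UAS reporter units expressing chimeric NR-Gal4 proteins; compound exposure 24 h. Reporter mRNA measured by RT-PCR, 6-FAM labelling, HpaI digestion and capillary electrophoresis; gain-of-signal fitted against DMSO baseline.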

[6] = biological target: Estrogen receptor (Homo sapiens) (UniProt P03372); assay: ATG_ERa_TRANS: Attagene TRANS-FACTORIAL HepG2 Assay for human Estrogen Receptor alpha (ERa) (AID 2282970); settings: HepG2 Attagene TRANS ERa GAL4 reporter, mRNA
How it was run: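 Transactivation via ERa-Gal4 chimera in HepG2; 24 hour incubation; reporter mRNA detected by fluorescence RT-PCR and capillary electrophoresis.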

[7] = biological target: X-box-binding protein 1 (Homo sapiens) (UniProt P17861); assay: ATG_Xbp1_CIS: Attagene CIS-FACTORIAL HepG2 Assay for human X-box Binding Protein 1 (XBP1) (AID 2282972; active = hit-call score of the fitted dose curve at least 0.9, where 1 is the maximum; inactive = score below 0.9); settings: HepG2 XBP1 cis-element reporter, Attagene multiplex; actives raise or lower the signal
How it was run: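 HepG2 cells transiently transfected with multiple cis-element reporter units report endogenous TF activity; 24 h exposure, then reporter mRNA measured by RT-PCR, 6-FAM labelling, HpaI digestion and capillary electrophoresis. Bidirectional fitting versus DMSO.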

[8] = ATG_M_19_TRANS: Attagene TRANS-FACTORIAL HepG2 Assay for M19 Transcription Factor (Internal Marker) (AID 2282974); settings: HepG2 Attagene TRANS-FACTORIAL M19 internal marker reporter
How it was run: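 Transfected HepG2 (GAL4-UAS MRTUs), 24 h compound, TriZol RNA, DNase-treated RT, reporter PCR, FAM label, HpaI digest, CE fluorescence; gain vs DMSO.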

[9] = ATG_Hpa5_TRANS: Attagene TRANS-FACTORIAL HepG2 Assay for human GAL4-Hpa5 Hepatocyte Transcription Factor Basal Promoter (AID 2282975); settings: HepG2 Attagene GAL4-Hpa5 transcription reporter;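 also: hits are increases in reporter mRNA over DMSO baseline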
How it was run: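 Basal-promoter GAL4 background control within the HepG2 trans-factorial panel of transiently transfected reporter units. Reporter mRNA is measured 24 h after dosing by RT-PCR and capillary electrophoresis, fitted for gain of signal versus DMSO.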

[10] = biological target: Glucocorticoid receptor (Homo sapiens) (UniProt P04150); assay: ATG_GR_TRANS: Attagene TRANS-FACTORIAL HepG2 Assay for human Glucocorticoid Receptor (GR) (AID 2282978); settings: HepG2 Attagene TRANS GR reporter, mRNA transcription;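 also: activators score as hits since higher reporter transcript over DMSO is fitted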
How it was run: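 After 24 h incubation with test chemical, transfected HepG2 cells were lysed for RNA; reporter cDNA was amplified, FAM-labelled, HpaI-digested and sized on a capillary analyser. Signal gain relative to DMSO was scored.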

[11] = biological target: Oxysterols receptor LXR-alpha (Homo sapiens) (UniProt Q13133); assay: ATG_LXRa_TRANS: Attagene TRANS-FACTORIAL HepG2 Assay for human Liver X Receptor alpha (LXRa) (AID 2282980); settings: HepG2 Attagene TRANS reporter, LXRa transactivation
How it was run: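 Transient HepG2 transfectants, 24 h dosing, RT-PCR/CE mRNA reporter quantitation; gain-of-signal vs DMSO.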

[12] = biological target: Oxysterols receptor LXR-beta (Homo sapiens) (UniProt P55055); assay: ATG_LXRb_TRANS: Attagene TRANS-FACTORIAL HepG2 Assay for human Liver X Receptor beta (LXRb) (AID 2282981); settings: HepG2 Attagene TRANS GAL4-LXRb reporter, mRNA
How it was run: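 HepG2 cells transiently transfected with multiple reporter transcription units carrying chimeric NR-Gal4 proteins acting on GAL4-UAS reporters; compound exposure 24 h. Reporter mRNA quantified by RT-PCR, 6-FAM labelling, HpaI digestion and capillary electrophoresis; gain of signal versus DMSO.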

[13] = biological target: Hepatocyte nuclear factor 4-alpha (Homo sapiens) (UniProt P41235); assay: ATG_HNF4a_TRANS: Attagene TRANS-FACTORIAL HepG2 Assay for human Hepatocyte Nuclear Factor 4 alpha (HNF4a) (AID 2282982); settings: HepG2 HNF4a transactivation reporter, mRNA readout
How it was run: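 HepG2 cells transiently transfected with multiplexed GAL4-UAS reporter units responsive to chimeric NR-GAL4 proteins; compound exposure 24 h. Reporter mRNA quantified by RT-PCR, 6-FAM labelling, HpaI digestion and capillary electrophoresis; gain of signal versus DMSO baseline.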

[14] = biological target: Transcriptional activator Myb (Homo sapiens) (UniProt P10242); assay: ATG_Myb_CIS: Attagene CIS-FACTORIAL HepG2 Assay for human Myeloblastosis (Myb) Proto-Oncogene Transcription Factor (AID 2282986; active = hit-call score of the fitted dose curve at least 0.9, where 1 is the maximum; inactive = score below 0.9); settings: HepG2 Attagene CIS-FACTORIAL Myb reporter transcription; actives raise or lower the signal
How it was run: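 After 24 h of compound dosing, total RNA from transfected HepG2 cells is reverse-transcribed and the reporter sequences amplified, labeled and separated by capillary electrophoresis. Values come from bidirectional fitting against DMSO.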

[15] = biological target: Steroid hormone receptor ERR1 (Homo sapiens) (UniProt P11474); assay: ATG_ERRa_TRANS: Attagene TRANS-FACTORIAL HepG2 Assay for human Estrogen-Related Receptor alpha (ERRa) (AID 2282971); settings: HepG2 Attagene TRANS reporter, ERRa transactivation
How it was run: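 HepG2 cells were transiently transfected with multiple GAL4-UAS reporter units, then dosed with compound for 24 h. Total RNA was reverse-transcribed, reporter cDNA PCR-amplified and fluorescently labelled, and fragments resolved by capillary electrophoresis; induction was compared with DMSO.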

[16] = biological target: Androgen receptor (Homo sapiens) (UniProt P10275); assay: ATG_AR_TRANS: Attagene TRANS-FACTORIAL HepG2 Assay for human Androgen Receptor (AR) (AID 2282973); settings: HepG2 Attagene TRANS-FACTORIAL AR reporter transcription
How it was run: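 Transfected HepG2, 24 h treatment, chimeric NR-Gal4 driving GAL4-UAS reporters. mRNA induction by RT-PCR/capillary electrophoresis fluorescence; DMSO as negative control and baseline.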

[17] = ATG_M_32_TRANS: Attagene TRANS-FACTORIAL HepG2 Assay for M32 Transcription Factor (Internal Marker) (AID 2282984); settings: HepG2 Attagene TRANS M32 internal marker reporter
How it was run: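 HepG2 cells transiently transfected with multiple GAL4-UAS reporter transcription units, dosed for 24 hours; reporter mRNA quantified by RT-PCR, 6-FAM primer extension, HpaI digestion and capillary electrophoresis. Gain-of-signal fitted versus DMSO baseline; internal background-control marker.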

[18] = biological target: Nuclear receptor subfamily 4 group A member 2 (Homo sapiens) (UniProt P43354); assay: ATG_NURR1_TRANS: Attagene TRANS-FACTORIAL HepG2 Assay for human Nuclear Receptor Related Protein 1 (NURR1) (AID 2282985); settings: HepG2 Attagene TRANS reporter, mRNA readout
How it was run: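 HepG2 cells transiently transfected with GAL4-UAS reporter units and chimeric NR-Gal4 constructs; chemical exposure 24 h. Reporter mRNA quantified by RT-PCR, fluorescent labelling and capillary electrophoresis; gain of signal fitted relative to DMSO baseline.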

[19] = ATG_GAL4_TRANS: Attagene TRANS-FACTORIAL HepG2 Assay for GAL4 (Internal Marker) (AID 2282976); settings: HepG2 Attagene TRANS GAL4 internal marker reporter
How it was run: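 Fluorescence from capillary electrophoresis of labelled RT-PCR products quantifies reporter mRNA induction after 24 h dosing of HepG2 cells carrying transfected GAL4-UAS reporter transcription units. Vehicle DMSO serves as baseline.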

[20] = ATG_M_06_TRANS: Attagene TRANS-FACTORIAL HepG2 Assay for M06 Transcription Factor (Internal Marker) (AID 2282983); settings: HepG2 Attagene TRANS M06 internal marker reporter;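 also: reporter transcript level by RT-PCR then capillary electrophoresis fluorescence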
How it was run: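 Measured by capillary electrophoresis of fluorescently labelled RT-PCR products, this endpoint reflects reporter mRNA in HepG2 cells harbouring exogenous NR-GAL4 reporter constructs after 24 h exposure, with DMSO as baseline.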

Measured: AC50

Chain of Oxysterols receptor LXR-beta (Homo sapiens) (P55055 whole entry, looked up, the tested form may be a part): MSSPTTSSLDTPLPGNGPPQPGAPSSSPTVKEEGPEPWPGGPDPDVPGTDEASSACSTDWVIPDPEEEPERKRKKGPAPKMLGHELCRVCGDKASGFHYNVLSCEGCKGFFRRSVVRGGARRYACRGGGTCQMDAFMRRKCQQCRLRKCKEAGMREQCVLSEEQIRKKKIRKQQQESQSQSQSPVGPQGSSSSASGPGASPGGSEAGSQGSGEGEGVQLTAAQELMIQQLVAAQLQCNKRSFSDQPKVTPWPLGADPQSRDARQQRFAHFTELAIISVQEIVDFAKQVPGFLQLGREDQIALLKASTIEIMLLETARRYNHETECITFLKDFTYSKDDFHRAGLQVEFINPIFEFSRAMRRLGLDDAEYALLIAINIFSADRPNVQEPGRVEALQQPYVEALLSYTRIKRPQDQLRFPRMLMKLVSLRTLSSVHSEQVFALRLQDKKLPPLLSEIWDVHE
Chain of Hepatocyte nuclear factor 4-alpha (Homo sapiens) (P41235 whole entry, looked up, the tested form may be a part): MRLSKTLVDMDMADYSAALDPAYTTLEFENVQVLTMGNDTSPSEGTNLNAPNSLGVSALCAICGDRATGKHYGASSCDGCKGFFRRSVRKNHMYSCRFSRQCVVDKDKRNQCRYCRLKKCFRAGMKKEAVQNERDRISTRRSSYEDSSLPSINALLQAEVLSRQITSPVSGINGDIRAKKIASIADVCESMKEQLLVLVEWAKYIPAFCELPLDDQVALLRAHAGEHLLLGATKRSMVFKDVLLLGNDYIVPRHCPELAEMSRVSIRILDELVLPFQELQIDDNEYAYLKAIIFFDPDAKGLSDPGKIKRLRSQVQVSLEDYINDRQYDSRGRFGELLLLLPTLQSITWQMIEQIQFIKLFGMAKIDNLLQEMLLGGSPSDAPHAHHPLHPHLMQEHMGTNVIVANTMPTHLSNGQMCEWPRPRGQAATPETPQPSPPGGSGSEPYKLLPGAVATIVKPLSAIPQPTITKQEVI
Chain of Nuclear receptor subfamily 1 group I member 3 (Homo sapiens) (Q14994 whole entry, looked up, the tested form may be a part): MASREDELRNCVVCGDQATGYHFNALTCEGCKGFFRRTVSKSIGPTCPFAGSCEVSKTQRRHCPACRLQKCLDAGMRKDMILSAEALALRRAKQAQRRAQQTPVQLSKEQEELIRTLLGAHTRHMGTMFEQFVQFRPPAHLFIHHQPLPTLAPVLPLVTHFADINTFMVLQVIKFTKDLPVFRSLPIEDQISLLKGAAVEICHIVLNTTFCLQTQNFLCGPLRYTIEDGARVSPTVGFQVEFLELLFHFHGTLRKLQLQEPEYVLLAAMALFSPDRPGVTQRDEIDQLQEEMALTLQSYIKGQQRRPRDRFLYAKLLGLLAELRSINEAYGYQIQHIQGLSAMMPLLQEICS
Chain of Oxysterols receptor LXR-alpha (Homo sapiens) (Q13133 whole entry, looked up): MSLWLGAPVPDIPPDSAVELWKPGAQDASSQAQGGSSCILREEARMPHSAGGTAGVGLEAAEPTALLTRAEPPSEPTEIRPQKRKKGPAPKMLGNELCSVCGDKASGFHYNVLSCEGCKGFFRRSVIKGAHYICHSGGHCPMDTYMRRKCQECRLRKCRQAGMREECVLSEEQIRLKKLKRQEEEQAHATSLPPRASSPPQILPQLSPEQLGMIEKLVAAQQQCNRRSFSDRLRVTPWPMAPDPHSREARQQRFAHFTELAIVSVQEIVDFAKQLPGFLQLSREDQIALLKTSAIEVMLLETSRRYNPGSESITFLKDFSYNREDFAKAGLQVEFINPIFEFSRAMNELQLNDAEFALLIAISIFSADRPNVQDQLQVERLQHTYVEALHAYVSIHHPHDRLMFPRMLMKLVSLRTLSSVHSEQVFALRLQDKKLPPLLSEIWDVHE
Chain of Estrogen receptor (Homo sapiens) (P03372 whole entry, looked up, the tested form may be a part): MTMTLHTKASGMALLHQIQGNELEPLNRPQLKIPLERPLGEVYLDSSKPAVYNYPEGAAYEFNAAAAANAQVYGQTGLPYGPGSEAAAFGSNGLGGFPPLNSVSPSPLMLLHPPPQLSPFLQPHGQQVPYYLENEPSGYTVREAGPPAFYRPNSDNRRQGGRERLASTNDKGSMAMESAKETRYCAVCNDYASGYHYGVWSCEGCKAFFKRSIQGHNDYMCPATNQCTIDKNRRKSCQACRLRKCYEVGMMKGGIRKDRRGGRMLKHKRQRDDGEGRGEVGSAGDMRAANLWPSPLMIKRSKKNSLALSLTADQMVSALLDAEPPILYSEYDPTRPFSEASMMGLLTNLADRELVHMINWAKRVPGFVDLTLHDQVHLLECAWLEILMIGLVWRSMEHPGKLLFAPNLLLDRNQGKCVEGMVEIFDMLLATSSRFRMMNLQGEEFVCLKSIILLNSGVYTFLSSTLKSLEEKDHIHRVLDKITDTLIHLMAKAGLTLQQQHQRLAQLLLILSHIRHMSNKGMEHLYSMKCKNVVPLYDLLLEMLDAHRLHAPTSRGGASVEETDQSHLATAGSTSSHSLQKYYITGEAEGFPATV
Chain of X-box-binding protein 1 (Homo sapiens) (P17861 whole entry, looked up): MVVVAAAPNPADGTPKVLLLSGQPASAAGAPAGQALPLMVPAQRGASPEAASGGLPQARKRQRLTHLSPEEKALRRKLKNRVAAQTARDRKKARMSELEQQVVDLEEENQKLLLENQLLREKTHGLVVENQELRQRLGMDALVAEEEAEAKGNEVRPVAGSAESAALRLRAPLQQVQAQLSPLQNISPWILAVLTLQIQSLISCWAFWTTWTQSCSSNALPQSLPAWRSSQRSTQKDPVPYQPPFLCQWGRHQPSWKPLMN
Chain of Glucocorticoid receptor (Homo sapiens) (P04150 whole entry, looked up): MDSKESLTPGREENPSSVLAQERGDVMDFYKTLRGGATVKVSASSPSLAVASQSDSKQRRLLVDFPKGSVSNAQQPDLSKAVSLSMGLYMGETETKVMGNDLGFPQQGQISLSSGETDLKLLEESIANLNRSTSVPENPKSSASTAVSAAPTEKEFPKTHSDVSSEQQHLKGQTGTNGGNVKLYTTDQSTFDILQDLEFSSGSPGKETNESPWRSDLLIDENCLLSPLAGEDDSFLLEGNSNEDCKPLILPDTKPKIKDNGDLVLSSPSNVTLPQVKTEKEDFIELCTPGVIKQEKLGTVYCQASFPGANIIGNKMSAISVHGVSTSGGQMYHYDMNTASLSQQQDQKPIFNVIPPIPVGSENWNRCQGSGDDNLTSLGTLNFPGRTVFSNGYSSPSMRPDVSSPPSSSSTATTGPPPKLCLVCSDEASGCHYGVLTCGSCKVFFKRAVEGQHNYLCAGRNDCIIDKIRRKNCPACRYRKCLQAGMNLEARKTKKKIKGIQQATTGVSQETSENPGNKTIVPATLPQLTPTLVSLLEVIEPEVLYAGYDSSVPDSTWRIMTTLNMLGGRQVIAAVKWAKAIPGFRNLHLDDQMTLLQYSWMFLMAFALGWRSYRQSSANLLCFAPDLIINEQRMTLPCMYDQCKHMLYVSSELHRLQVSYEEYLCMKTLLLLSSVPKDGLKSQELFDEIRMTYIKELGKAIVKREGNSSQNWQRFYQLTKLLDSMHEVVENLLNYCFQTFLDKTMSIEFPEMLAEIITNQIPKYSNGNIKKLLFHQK
Chain of Nuclear receptor subfamily 4 group A member 2 (Homo sapiens) (P43354 whole entry, looked up, the tested form may be a part): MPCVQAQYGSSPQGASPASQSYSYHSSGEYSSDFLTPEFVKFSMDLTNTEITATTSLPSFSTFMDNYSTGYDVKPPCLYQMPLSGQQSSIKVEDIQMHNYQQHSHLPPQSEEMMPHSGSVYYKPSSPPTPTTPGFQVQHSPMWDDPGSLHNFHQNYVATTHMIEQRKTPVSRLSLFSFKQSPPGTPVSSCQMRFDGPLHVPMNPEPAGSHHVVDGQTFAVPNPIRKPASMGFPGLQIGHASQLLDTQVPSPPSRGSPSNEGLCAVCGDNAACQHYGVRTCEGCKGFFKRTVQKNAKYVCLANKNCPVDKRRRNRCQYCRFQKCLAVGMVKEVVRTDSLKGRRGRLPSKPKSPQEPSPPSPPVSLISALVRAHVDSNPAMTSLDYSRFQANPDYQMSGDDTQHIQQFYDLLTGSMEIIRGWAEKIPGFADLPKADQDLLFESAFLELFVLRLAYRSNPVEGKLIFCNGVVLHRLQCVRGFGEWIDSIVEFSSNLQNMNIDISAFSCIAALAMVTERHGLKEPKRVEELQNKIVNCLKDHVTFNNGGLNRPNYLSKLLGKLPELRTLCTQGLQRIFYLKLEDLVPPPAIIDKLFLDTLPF
Chain of Androgen receptor (Homo sapiens) (P10275 whole entry, looked up, the tested form may be a part): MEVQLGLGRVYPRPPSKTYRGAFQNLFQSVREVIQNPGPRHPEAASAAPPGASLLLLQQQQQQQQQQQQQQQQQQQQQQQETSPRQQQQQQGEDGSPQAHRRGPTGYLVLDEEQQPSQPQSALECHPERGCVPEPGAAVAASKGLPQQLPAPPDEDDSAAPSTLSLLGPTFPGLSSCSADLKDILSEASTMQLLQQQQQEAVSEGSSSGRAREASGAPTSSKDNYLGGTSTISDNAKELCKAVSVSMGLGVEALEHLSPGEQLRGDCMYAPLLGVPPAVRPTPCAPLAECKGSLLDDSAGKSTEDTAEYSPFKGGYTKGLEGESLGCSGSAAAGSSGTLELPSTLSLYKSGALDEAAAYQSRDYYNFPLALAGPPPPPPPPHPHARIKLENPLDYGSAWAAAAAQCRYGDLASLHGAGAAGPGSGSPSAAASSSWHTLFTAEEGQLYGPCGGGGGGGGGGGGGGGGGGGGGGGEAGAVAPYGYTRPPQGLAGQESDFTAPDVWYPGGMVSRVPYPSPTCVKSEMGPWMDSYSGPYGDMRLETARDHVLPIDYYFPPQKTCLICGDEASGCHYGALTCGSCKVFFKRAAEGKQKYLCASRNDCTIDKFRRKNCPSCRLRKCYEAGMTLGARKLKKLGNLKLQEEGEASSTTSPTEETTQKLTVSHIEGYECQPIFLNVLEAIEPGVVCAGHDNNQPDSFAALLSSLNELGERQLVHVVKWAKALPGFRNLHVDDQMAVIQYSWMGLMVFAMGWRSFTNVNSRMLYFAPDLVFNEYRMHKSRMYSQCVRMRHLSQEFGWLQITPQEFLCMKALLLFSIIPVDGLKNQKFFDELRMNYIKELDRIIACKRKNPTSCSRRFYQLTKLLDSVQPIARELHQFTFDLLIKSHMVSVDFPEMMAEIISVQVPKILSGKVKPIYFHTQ

N#Cc1c(Cl)c(Cl)c(Cl)c(C#N)c1Cl
active: [4] 0.267 µM
not listed: [15] | [16] | [17] | [18] | [19] | [20]
inactive: all other assays above

O=[N+]([O-])/N=C1\NCCN1Cc1ccc(Cl)nc1
not listed: [8] | [13] | [19] | [20]
inactive: all other assays above

O=C1c2ccccc2C(=O)N1SC(Cl)(Cl)Cl
not listed: [10] | [11] | [15] | [16] | [19] | [20]
inactive: all other assays above

OCCOc1ccccc1
not listed: [9] | [13] | [16] | [19] | [20]
inactive: all other assays above

Oc1ccc(Cl)cc1Cc1ccccc1
active: [1] 16.4 µM | [7] 7.32 µM and 11.2 µM and 15.9 µM | [10] 33.6 µM | [18] 14.7 µM | [14] 15.2 µM
inactive: [1] | [2] | [3] | [5] | [7] | [16] | [8] | [19] | [10] | [11] | [12] | [13] | [20] | [17] | [18] | [14]

COc1cc(OC)nc(NC(=O)NS(=O)(=O)c2cc(NC=O)ccc2C(=O)N(C)C)n1
not listed: [9] | [10] | [11] | [17] | [19] | [20]
inactive: all other assays above

— PubChem BioAssay (EPA / NIEHS)
